HT1080 IDH1KD tx – qHTS for induction of synthetic lethality in tumor cells producing 2HG: qHTS for the HT-1080-IDH1KD cell line. 360,000 compounds, 2% hits. Potency, µM (titrated, usually from 46.1 µM), most hits filed as cytotoxic. AID 686971, 2013. HT-1080 IDH1 knockdown viability, ATP luminescence, 48 h
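Cytotoxicity counter-line: IDH1KD HT-1080, 48 h, CellTiter-Glo. Curves classed by r2, magnitude and activity.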
IL1B secr inh – qHTS for Inhibitors of Inflammasome Signaling: IL-1-beta AlphaLISA Primary Screen; activity change, % at 57.5 µM; 360,000 compounds, 4.7% hits; THP-1 LPS/ATP IL-1B secretion, AlphaLISA, 16 h; stronger effect = lower value; in the data active = activity change below about -50%; inconclusive = mostly about -30% to -49%
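THP-1 cells pretreated 1 hr with compounds (up to 57.5 uM final), then stimulated with LPS (250 ng/mL final) plus ATP (1.25 mM final); secreted IL-1B measured by AlphaLISA after 16 hr, decreased signal indicating inhibition.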
DT40 TDP1 CPT – qHTS for Inhibitors of human tyrosyl-DNA phosphodiesterase 1 (TDP1): qHTS in cells in presence of CPT | chicken DT40 Tdp1-/-;hTDP1 cells + 20 nM CPT, ATP luminescence, 48 h | Potency, µM (series often up to 46.2 µM), hits mostly inhibitors | 420,000 compounds, 12% hits | AID 686979, 2013; note: nearly all actives have a fitted effect of over 55% in size
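Chicken DT40 Tdp1-/- cells complemented with human TDP1, 400 cells/well, exposed to compounds plus 20 nM camptothecin for at least 48 h at 37 C; viability read as ATP content by CellTiter-Glo luminescence.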
TDP1 cell noCPT – qHTS for Inhibitors of human tyrosyl-DNA phosphodiesterase 1 (TDP1): qHTS in cells in absence of CPT. DT40 Tdp1-/- hTDP1 cells, no CPT, ATP luminescence, 48 h. Potency, µM (top dose mostly 46.2 µM), most hits filed as inhibitors. 420,000 compounds, 15% hits; note: nearly all actives have a fitted effect of over 55% in size
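Chicken DT40 Tdp1-/- cells stably complemented with human TDP1 were seeded at 400 cells/well with DMSO in place of 20 nM camptothecin. After compound pinning, cells grew at least 48 hr at 37 °C; viability read by CellTiter-Glo luminescence.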
HT1080NT lethal – qHTS for induction of synthetic lethality in tumor cells producing 2HG: qHTS for the HT-1080-NT fibrosarcoma cell line. 360,000 compounds, 1.6% hits. Potency, µM (doses to about 46.1 µM), actives largely listed as cytotoxic. AID 686970, 2013. HT-1080-NT fibrosarcoma viability, CellTiter-Glo ATP luminescence, 48 h;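 note: NT is the 2HG producing partner of a matched IDH1 knockdown line; nearly all actives have a fitted effect of over 55% in size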
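750 cells/well, RPMI + 5% FBS; 2 h settle, compound pin-transfer, 48 h at 37 degrees C. CellTiter-Glo 10 min RT, luminescence. Normalized to DMSO and media-only wells.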
ELG1 DNA repair – qHTS screen for small molecules that inhibit ELG1-dependent DNA repair in human embryonic kidney (HEK293T) cells expressing luciferase-tagged ELG1; 330,000 compounds, 2.3% hits; HEK293T ELG1-luciferase reporter, luminescence, 16 h; DNA damage induced by 5-fluorouridine; Potency, µM (doses to about 46.1 µM), usual class: inhibitors; note: nearly all actives have a fitted effect of over 55% in size
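DMSO vehicle served as the neutral condition. Each well held 2,000 cells given 5-fluorouridine plus compound; after 16 hr at 37 °C/5% CO2, ONE-Glo was added and luciferase measured 30 min later.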
A number is an active result; i = inactive; ? = inconclusive; nt = no result given; [ ] = another dose, or the depositor's remark. Shown are actives, neighbours in structure and some others; about 19% of the full set was active somewhere. Unless noted, calls come from the whole dose curve; as a rule, active = well fitted curve in the direction sought with a large enough effect; inconclusive = small, poorly fitted or top-dose-only effect, or another doubt; inactive = no such curve, though single readings can be large; an effect the other way counts as inactive or inconclusive.

SMILES	HT1080 IDH1KD tx	IL1B secr inh	DT40 TDP1 CPT	TDP1 cell noCPT	HT1080NT lethal	ELG1 DNA repair
CN(Cc1ccccc1)C(=S)NC(=O)c1ccc(-c2ccccc2)cc1	?	i	4.6µM	4.6µM	i	?
Cc1ccccc1Cn1c2ccccc2c2cnn(CC(=O)NC(C)CCc3ccccc3)c(=O)c21 (configuration not stated)	nt	nt	9.2µM	9.2µM	nt	nt
Cc1ccc(NC(=O)CSc2nc(N)c3cc4c(nc3n2)CCCC4)cc1	?	i	16µM	?	?	i
CCc1nc2c(OCc3ccc(F)c(F)c3)cccn2c1N(C)C(=O)c1ccc(OC)cc1	i	i	16µM	23µM	i	nt
COc1ccc2ccccc2c1C=NN1CCCCC1	i	i	i	?	i	nt
COc1cc(NCCCn2ccc(NC(=O)OCc3ccccc3)nc2=O)cc(OC)c1OC	i	i	i	i	i	nt
OCCCNCc1cc2cc3c(cc2nc1N1CCN(c2cccc(Cl)c2)CC1)OCO3	nt	nt	i[9.04 µM]	i	nt	nt
Cn1c(=O)c2c(nc(Cc3ccccc3)n2C)n(C)c1=O	i	i	i	i	i	i
CCn1cc[n+](C)c1P(c1ccccc1)c1ccccc1	i	i	0.65µM	0.013µM	i	i
COc1cc(/C=C(/C#N)c2ccc(C)cc2)ccc1Oc1ccc([N+](=O)[O-])cn1	i	-69.3	?	?	i	i
COC(=O)c1cc(S(=O)(=O)NCC2CCN(Cc3cccc(Cl)c3)CC2)c[nH]1	i	i	i	?	i	i
COc1ccc(NS(=O)(=O)c2cccc(NC(=O)c3ccc(Cl)nc3)c2)cc1	6.5µM	i	1.2µM	3.3µM	1.6µM	?
COc1ccc(C(=O)CCC(=O)N2CCN(c3cc(C)ccc3C)CC2)cc1	i	?	16µM	?	i	i
Cc1onc(-c2ccccc2)c1C(=O)N(Cc1ccco1)Cc1cccs1	i	?	?	?	i	i
CN(C)CC1CCCCC1OC(=O)/C=C/c1ccc(Cl)cc1Cl (configuration not stated)	i	-79	?	?	i	i
Cn1c(=O)c2c(nc(Sc3ncccn3)n2Cc2ccccc2Cl)n(C)c1=O	i	i	?	?	i	?
O=CN/C=C/c1cc(O)ccc1O	i	i	4.11µM	4.61µM	i	i
O=C(C(=Cc1ccc(F)cc1)C(=O)c1ccccc1)c1ccccc1	?	-112	?	16µM	?	nt
O=C(NCC(F)(F)F)c1csc([C@@H]2O[C@H](CO)[C@H](O)[C@H](O)[C@H]2O)n1	i	i	i	i	i	nt
C=CCn1c(=O)c2ccccc2n2c(SCC(C)=O)nnc12	i	i	i	i	i	i
Nc1ccc(NC(=O)c2cccs2)cc1	i	i	i	i	i	?
O=C(CN1CCN(c2ccccc2O)CC1)Nc1ccccc1C(=O)NCCc1ccccc1	i	i	23µM	16µM	i	?
Cc1cccc(-c2nnc3sc(-c4ccccc4C)nn23)c1	?	i	?	15µM	?	?
Cc1ccnc(NS(=O)(=O)c2ccc(NC(=O)c3cccc(Cl)c3)cc2)n1	i	i	i	i	i	nt
CCCCCn1c(CN2CCN(Cc3ccccc3)CC2)nc2c1c(=O)n(C)c(=O)n2C	i	i	15µM	15µM	i	21µM
COCCN(C(=O)c1cccc(N2C(=O)CCC2=O)c1)c1nc(-c2ccc([N+](=O)[O-])cc2)cs1	i	i	?	20.6µM	i	5.8µM
Cc1ccccc1C(=O)Nc1ccnn1C1CCN(Cc2cnn(C(C)C)c2)CC1	i	i	i	i	i	i
COCc1oc2ccc(NS(=O)(=O)c3ccc(C)cc3)cc2c1C(=O)OC	nt	nt	3.7µM	2.3µM	nt	nt
CCCC[C@H]1COCCS(=O)(=O)N1Cc1ccc(Br)cc1	i	i	?	?	i	i
